Here are results for 70 molecules from PubChem BioAssay AID686978 (National Center for Advancing Translational Sciences (NCATS), 2013).

Screen size: about 420,000 compounds; about 64,000 (15%) were called active. Another 27% or so got no clear call; they are omitted. The call rests on the fitted dose curve; in most records, active means well fitted inhibition curve with a large enough effect; inconclusive means small, poorly fitted or top-dose-only effect; inactive means flat fitted curve, though single readings scatter. Only a sample is shown. Entries that show only a call come without a potency.
Potency means the concentration at half of the fitted maximal effect.

The assay can be described thus: qHTS for Inhibitors of human tyrosyl-DNA phosphodiesterase 1 (TDP1): qHTS in cells in absence of CPT. Further: nearly all actives have a fitted effect of over 55% in size. The conditions noted are these: DT40 Tdp1-/- hTDP1 cells, no CPT, ATP luminescence, 48 h; activity change, negative = growth inhibition: at 46.2 µM (top of the series). The essentials: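 Luminescent ATP content (CellTiter-Glo) served as the growth readout. Knockout chicken DT40 cells expressing human TDP1 were exposed to compounds without camptothecin for a minimum 48 hr at 37 °C.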
Background: Quantitative high-throughput screening tests each substance at several concentrations.
For `Cc1noc(NS(=O)(=O)c2ccc(NC(=O)c3oc4ccc(F)cc4c3C)cc2)c1C`, the Potency entry was “inactive”.

Turning to `Cc1cc(C)c2nc(-c3cccnc3)cc(C(=O)Nc3ccc(S(=O)(=O)Nc4onc(C)c4C)cc3)c2c1`, the Potency entry is “inactive”.

Regarding `Cc1ccccc1-n1nc(SCC(=O)O)sc1=S`, the Potency entry was “inactive”.

With `O=C(CNS(=O)(=O)c1ccccc1)N1CCN(C(=O)c2ccco2)CC1`, the Potency result is “inactive”.

For `CCc1ccccc1NC(=O)c1cc(-c2ccc3c(c2)OCO3)on1`, the Potency entry was “inactive”.

As for `CCCNC(=O)C1(C)CCN(C(=O)c2ccc(F)cc2Cl)C1` (stereo not given), the Potency entry is “inactive”.

For the molecule `CCC1CCCCN1C(=O)Cn1c(=O)n(CCCCCC(=O)NCc2ccccc2)c(=O)c2sccc21` (stereo not given), the Potency is 13 µM (active).

Regarding `Cc1ccc(-c2nc(-c3ccncc3)no2)c(C)c1`, the Potency result is “inactive”.

With `CCN(CC)CCn1c2ccc(Cl)cc2c2nc(C)sc21`, the Potency was 23.1 µM (active).

Take `COc1cc2c(cc1OC)C(c1ccccc1Br)NC(=O)C2` (stereo not given): the Potency result was “inactive”.

As to `O=c1cc(COc2cccc(C(F)(F)F)c2)nc2sc3c(n12)CCCC3`, the Potency result is “inactive”.

As to `CCN1CCN(C(=O)Cn2nc(C)n3c(cc4c(OC)cccc43)c2=O)CC1`, the Potency result was “inactive”.

`COc1cccc(C2=CC(=O)C[C@H](c3ccc(F)cc3)C2)c1OC`: the Potency result is “inactive”.

For the molecule `c1ccc(C[C@H]2CNCCN2CCC23CC4CC(CC(C4)C2)C3)cc1`, the Potency was 10.3 µM (active).

On to `COC(=O)c1cc2occc2n1Cc1nc(-c2ccccc2C)oc1C`, for which the Potency result was “inactive”.

Consider `C/C(=N\NC(N)=S)c1ccncc1`, for which the Potency entry is “inactive”.

With `CC(=O)Nc1ccc(NS(=O)(=O)c2ccc3c(c2)NC(=O)CC(=O)N3)cc1`, the Potency entry was “inactive”.

Regarding `Cc1ccc(CCCOC(=O)C[N+]2(C)CCCCC2)cc1`, the Potency entry was “inactive”.

Regarding `Cc1ccc(NC(=S)NCCN2CCOCC2)cc1`, the Potency entry was “inactive”.

In the case of `O=C(Nc1cccc([N+](=O)[O-])c1)Nc1ccc(Cl)cn1`, the Potency result was “inactive”.

Take `O=C(Nc1nccs1)c1cc(S(=O)(=O)N2CCOCC2)c(Cl)cc1Cl`: the Potency entry is “inactive”.

As for `COc1ccc(OC)c(NC(=O)CC(Cc2ccccc2OC)C(=O)O)c1` (stereo not given), the Potency is 11.2 µM (active).

Regarding `Cc1ccc(OCc2cc(C(=O)N(C)CCc3ccccc3)no2)cc1C`, the Potency entry is “inactive”.

As to `CC(=O)Cn1cnc2c(cnn2-c2ccccc2)c1=O`, the Potency entry is “inactive”.

In the case of `Cc1ccc(C(=O)Nc2ccc(NC(=O)c3cccs3)cc2)c(C)c1`, the Potency result was “inactive”.

With `CCS(=O)(=O)Nc1cc(C(=O)N2C[C@@H](C)O[C@@H](C)C2)c2c(c1)nc(-c1ccccc1)n2C`, the Potency entry was “inactive”.

For the molecule `CNC(=O)C[C@H]1C(=O)N(Cc2ccccc2)C[C@@H]1CSC`, the Potency result was “inactive”.

Regarding `c1ccc(CNc2ncnc3[nH]ncc23)cc1`, the Potency was 23.1 µM (active).

As to `CCCCNC(=O)Nc1c(C)cc(SC#N)cc1C`, the Potency is 8.2 µM (active).

`CC(C)(C)C1CCC(NC(=O)c2cnn3c2NC(=C2CC2)C=C3C(F)F)CC1` (stereo not given): the Potency was 7.94 µM (active).

Turning to `COc1cc(C(=O)Nc2ccc(OCc3cc(=O)n4cc(C)sc4n3)cc2)cc(OC)c1OC`, the Potency result was “inactive”.

Turning to `Cc1cccc(C(=O)OC(C)CN2CCCC2)c1` (stereo not given), the Potency result was “inactive”.

With `CCN(CC)C(CNC(=O)CSc1nnnn1-c1cccc(F)c1)c1ccco1` (stereo not given), the Potency result is “inactive”.

Take `COc1ccc(Cl)cc1S(=O)(=O)Nc1cccc(C(=O)O)c1`: the Potency result is “inactive”.

For the molecule `CCOC(=O)C1CCN(C(=O)Nc2cccc(OC)c2)CC1`, the Potency entry was “inactive”.

As to `CCOc1cc(/C=N/NC(=O)c2ccncc2)cc(Br)c1O`, the Potency result is “inactive”.

`COc1cccc(NC(=S)NCCCN2CCOCC2)c1`: the Potency result is “inactive”.

For the molecule `Cc1ccc(C)c(NC(=O)CSc2nnc(Cc3cccn3C)n2-c2ccc(F)cc2)c1`, the Potency entry was “inactive”.

Consider `CCn1c(SCC(=O)NC2CC2)nnc1-c1ccccn1`, for which the Potency result was “inactive”.

`O=C(CSc1nnc(-c2ccncc2)o1)NCc1ccc(Cl)cc1`: the Potency entry is “inactive”.

In the case of `O=C(CN1CCN(S(=O)(=O)/C=C/c2ccccc2)CC1)Nc1ccc(N2CCOCC2)cc1`, the Potency result was “inactive”.

With `O=C1/C(=C/c2coc3ccc(O)cc3c2=O)SC(=S)N1c1ccccc1`, the Potency is 16.4 µM (active).

`NS(=O)(=O)c1ccc(CNC(=O)c2cc(S(=O)(=O)N3CCOCC3)ccc2N2CCCC2)cc1`: the Potency result is “inactive”.

Regarding `O=C(N/C(=C\c1ccc(O)cc1)C(=O)N1CCCCC1)c1ccccc1`, the Potency entry is “inactive”.

With `CCc1noc(C)c1C(=O)NCCN1Cc2cc(OC)ccc2OC(CC)C1` (stereo not given), the Potency result was “inactive”.

With `Cc1cccnc1NC(=O)CSc1nnc(COc2ccc(C(C)C)cc2)n1C`, the Potency result is “inactive”.

For `Cc1ccc(CSc2oc(-c3cccs3)nc2S(=O)(=O)c2ccc(C)cc2)cc1`, the Potency is 5.17 µM (active).

For the molecule `CC1(C(=O)NS(=O)(=O)c2ccccc2)CCN1C(=O)c1ccccc1` (stereo not given), the Potency result is “inactive”.

With `CC(=O)Nc1c2c(nn1-c1cccc(C)c1)CSC2`, the Potency result was “inactive”.

For the molecule `CC1=C(C(=O)N2CCOCC2)CC(CC(=O)NCc2cccs2)C(=O)N1CCCN1CCCC1=O` (stereo not given), the Potency result was “inactive”.

Turning to `COc1ccc(N2CCN(C(=O)COc3ccc4c(C)cc(=O)oc4c3)CC2)cc1`, the Potency result was “inactive”.

For the molecule `Cc1cc(NC(=O)CSc2nnnn2-c2ccc(F)cc2)no1`, the Potency result was “inactive”.

As for `Cc1ccc(S(=O)(=O)N2CCN(C(=O)c3cc(S(=O)(=O)N4CCOCC4)ccc3F)CC2)cc1`, the Potency result was “inactive”.

In the case of `CC(=O)Nc1c(C)nn(-c2ccccc2)c1N1CCC(C(=O)Nc2cc(Cl)ccc2C)CC1`, the Potency result is “inactive”.

Consider `COC(=O)C1=C(C)OC(N)=C(C#N)C1c1cc(OC)ccc1OC` (stereo not given), for which the Potency entry was “inactive”.

Take `COc1ccc(CCNCC(O)Cn2ccc3ccccc32)cc1OC` (stereo not given): the Potency entry was “inactive”.

Consider `O=C(Nc1ccccc1C(F)(F)F)c1nc(S(=O)(=O)Cc2ccccc2F)ncc1Cl`, for which the Potency was 0.708 µM (active).

Regarding `COc1ccccc1-c1cc(C(=O)NCCCn2ccnc2)no1`, the Potency entry was “inactive”.

Regarding `O=S(=O)(NC(=S)Nc1ccccc1)c1ccc(F)cc1`, the Potency result is “inactive”.

For `CCC(C)CN1C(=O)CN(S(C)(=O)=O)CC1(C)C(=O)Nc1ccc2c(c1)OCCO2` (stereo not given), the Potency result was “inactive”.

Regarding `O=C(Cc1ccc(Br)cc1)NCCN1CCOCC1`, the Potency result was “inactive”.

Regarding `COc1ccccc1N1CCN(c2ncnc3sc(C)c(-c4ccccc4)c23)CC1`, the Potency result was “inactive”.

For the molecule `O=C(CSc1nnc2n1CCCN2)c1ccccc1`, the Potency entry is “inactive”.

Consider `COCCCNc1nc2c(-c3cccc(C(F)(F)F)c3)nnn2c2ccccc12`, for which the Potency result is “inactive”.

For `COc1ccc(CNC(=O)C(NS(=O)(=O)c2cccc3nsnc23)C(C)C)cc1` (stereo not given), the Potency result is “inactive”.

Regarding `CN(C)CCOc1ccc(Cl)cc1C(C)(C)C`, the Potency result was “inactive”.

With `Cc1ccc(-c2noc(CSc3nnc(-c4ccncc4)n3-c3ccc(F)cc3)n2)cc1`, the Potency was 18.4 µM (active).

Regarding `CCCN1CC=C2C(C#N)=C(N)C(C#N)(C#N)C(c3cc(OC)ccc3OC)C2C1` (stereo not given), the Potency result was “inactive”.

On to `COC(=O)CN1C(=S)N(c2ccccc2)C(=O)C1CC(=O)Nc1ccc(Cl)cc1` (stereo not given), for which the Potency entry was “inactive”.

For `Cc1ccc(/C=C/C(=O)Nc2ccc([N+](=O)[O-])c(NC(=O)/C=C/c3ccc(C)o3)c2)o1`, the Potency is 11.6 µM (active).
